# Results as given in ChEMBL document CHEMBL3988442, “University of Dundee, Small-Polar-MMV Screening Library” (2021).
# Hit rate of the full screen: of about 48,000 compounds, about 13,000 (27%) showed an effect of 50% or more. The list shows a part of the results.
# Tested on: Wolbachia pipientis
# Assay: Anti-Wolbachia Cell-Based Screen
# Format: functional
# Set-up: scale not given: in the data most compounds retested in dose-response had high values
# Conditions: 5 µM
row,Structure (SMILES),Percent Effect
1,Cc1cccc(Nc2ccc(C3CCN(Cc4ncc[nH]4)CC3)nc2)n1,108.6%
2,N#CCCN(c1ccc(F)cc1)S(=O)(=O)CC1CCCCO1 (centres undefined),-8.338%
3,CN(C)C(=O)CN1CCC2(CC1)CC(=O)c1ccc3ccccc3c1O2,109.8%
4,CN(C)CCN1CCO[C@H]2CN(C(=O)C3CCOCC3)C[C@H]21,-13.47%
5,Cc1nc(O)cc(C2CCCN(C(=O)COCc3ccccc3)C2)n1 (centres undefined),12.86%
6,Cc1ccc(NC(=O)N2CCCN(C(N)=O)CC2)s1,-6.622%
7,Cc1nc[nH]c1-c1nnc(SCC(=O)O)n1-c1ccccc1C(F)(F)F,-17.22%
8,Cc1cccc(CNC2(CCO)CCOCC2)c1C,-7.231%
9,COC[C@@]12CCC[C@@H]1CN(C(=O)CN(C)C)C2.O=C(O)C(F)(F)F,107.5%
10,O=C(Cc1cccs1)NC1(C(=O)NCC2CC2)CCCC1,4.522%
11,Cc1ccc(C(=O)NC2CCN(C(=O)Nc3ccccn3)CC2)s1,106.5%
12,CCN1CCC(N2CCC(C(=O)N(C)C)CC2)CC1.O=C(O)C(F)(F)F.O=C(O)C(F)(F)F,104.7%
13,O=C(NCCCn1ccnc1)NCC(c1ccco1)N1CCCCC1 (centres undefined),152.2%
14,CCc1ncc2c(n1)CN(CC1CCCCO1)CC2 (centres undefined),-28.59%
15,COCCN1C(=O)[C@]2(CC[C@@H]3CN(C(=O)NCC(C)C)C[C@@H]32)N=C1C,-10.16%
16,CC(C)CNC(=O)C(C)N1CCN(C2CCN(C(C)C)CC2)CC1 (centres undefined),-39.91%
17,CC1=C[C@@H](CC#N)[C@H](C(C)C)C[C@H]1CC(=O)N1CCN(CCO)CC1,2.953%
18,CCc1nc2n(n1)CC(NCc1cn(C)nc1-c1cccnc1)CC2 (centres undefined),-2.892%
19,Cc1ncsc1C(=O)Nc1ccccn1,113.7%
20,O=C(O)C(F)(F)F.O=C([C@H]1CC[C@@H]2[C@@H](CCN2C2CCCC2)O1)N1CCOCC1,125.5%
21,O=C(NCC1CC1)C1CN(C(=O)c2cccnc2)CC12CCOCC2 (centres undefined),0.4189%
22,O=C1CC2(CCN(Cc3ccoc3)CC2)CN1Cc1cc(F)cc(F)c1,87.88%
23,CN(C)c1nccc(N2CCO[C@H]3CN(CC4CCOCC4)C[C@H]32)n1,11.02%
24,CCOC1CC2(CCN(Cc3cccn3C)CC2)C1.O=C(O)C(F)(F)F,0.1287%
25,CCN(CC)Cc1ccccc1NC(=O)N(C)Cc1ccc(OC)cc1,-34.67%

row,Structure (SMILES),Percent Effect
1,CC1c2ncc(CN3CCN(C)CC3)n2CCN1CC1CC1.O=C(O)C(F)(F)F.O=C(O)C(F)(F)F.O=C(O)C(F)(F)F (centres undefined),-5.269%
2,O=C(O)C(F)(F)F.O=C(c1ccsc1)N1CCO[C@@H]2CN(Cc3nccs3)C[C@@H]2C1,102%
3,Cc1ccccc1CN(CCN(C)C)Cc1ncc[nH]1,-7.334%
4,CCc1[nH]c2ccc(CNc3cncc(C(=O)N(C)C)n3)cc2c1C,5.05%
5,Cc1nn(CC(=O)Nc2cccc(F)c2)c(N)c1C#N,-11.77%
6,N#Cc1cc(F)ccc1NCc1ccc(Cn2cncn2)cc1,1.669%
7,CN(C)CCn1c2c(ccc1=O)CC(NCc1cccnc1)CC2.O=C(O)C(F)(F)F.O=C(O)C(F)(F)F.O=C(O)C(F)(F)F (centres undefined),-9.426%
8,Cc1cc(C)n(NC(=O)c2cccc3c2OCC3)c(=O)c1,-19.93%
9,CCOc1ncccc1CNC(=O)CN1CCCCCC1=O,-62.17%
10,Cc1nn(C)c(C)c1C1CCCN1Cc1cccc(C(=O)N(C)C)c1 (centres undefined),-5.304%
11,O=C(NCCc1ccccn1)C1=NN(c2ccccc2)C(=O)CN1,14.32%
12,Clc1cccc(Cl)c1CN(CCCN1CCOCC1)Cc1cccnc1,149.3%
13,CN(CC(=O)NCC(CCO)c1ccccc1)C(=O)OC(C)(C)C (centres undefined),2.407%
14,CN(C)C(=O)[C@H]1C[C@@H]2CN(C(=O)NCC3CCCCC3)C[C@H]1O2,-9.234%
15,CC(C)CN1CCC(N2CCC(C(=O)N(C)C)CC2)CC1.O=C(O)C(F)(F)F.O=C(O)C(F)(F)F,126.3%
16,Cc1csc([C@@H]2C[C@@H]3CCN(C(=O)c4cnccn4)C[C@H]3O2)n1,-0.1445%
17,O=C(c1csnn1)N1CCc2ccccc21,9.308%
18,c1cncc(-c2cccc(-c3ccn(CCN4CCCCC4)n3)c2)c1,18.24%
19,Nc1ncccc1CN1C[C@@H](C(=O)O)[C@H](c2cccc(F)c2)C1,-4.464%
20,CN(C)c1cccc(C(=O)N2CCCc3cc(OC(F)(F)F)ccc32)c1,5.74%
21,CC(CO)NC(=O)Nc1ccc(COC2CCCC2)cc1 (centres undefined),8.692%
22,CSc1nccn1-c1cccc(C(=O)NCc2nnc(C)n2C)c1,4.938%
23,N#CCCN(CCC#N)C(=O)CN1CCCC1Cc1cccc(F)c1 (centres undefined),-4.236%
24,Cc1cc(N(C)C)nc(C2COCCN2Cc2cscn2)n1 (centres undefined),100.1%
